An excerpt weighted towards active compounds, which were near 6% of everything screened.
FLuc inh – qHTS Assay for Inhibitors of Firefly Luciferase. 72,000 compounds, 2.2% hits. Luciferin 4-monooxygenase (Photinus pyralis), P08659. Potency, µM (doses to about 57.1 µM), inactives show at the highest dose activity change, negative = inhibition, usual class: inhibitors. purified firefly luciferase, luminescence, 8 min. AID 411, 2009; further: nearly all actives have a fitted effect of over 40% in size
Target sequence (P08659 whole entry, looked up): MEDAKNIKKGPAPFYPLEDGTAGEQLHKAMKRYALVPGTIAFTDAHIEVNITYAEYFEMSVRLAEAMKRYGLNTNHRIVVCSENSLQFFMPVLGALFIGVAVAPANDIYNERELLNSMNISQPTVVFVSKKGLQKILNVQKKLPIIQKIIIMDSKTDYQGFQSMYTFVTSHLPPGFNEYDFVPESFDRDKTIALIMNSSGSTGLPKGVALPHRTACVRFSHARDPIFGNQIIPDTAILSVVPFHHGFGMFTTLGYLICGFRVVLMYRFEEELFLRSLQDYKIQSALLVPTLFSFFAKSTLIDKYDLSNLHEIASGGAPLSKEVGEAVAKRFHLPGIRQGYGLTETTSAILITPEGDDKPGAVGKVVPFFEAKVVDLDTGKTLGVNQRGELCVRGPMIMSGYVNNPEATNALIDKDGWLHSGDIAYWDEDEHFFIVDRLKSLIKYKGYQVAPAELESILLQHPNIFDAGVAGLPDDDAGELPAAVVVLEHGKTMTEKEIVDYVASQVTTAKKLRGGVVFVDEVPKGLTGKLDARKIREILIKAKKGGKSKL
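Inhibition of light generation by firefly luciferase from ATP and luciferin was profiled with concentration-response curves per sample, ATP held at 10 uM within the enzyme's linear range. Plates were read by luminescence after an 8-minute ambient incubation.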
ALOX15 inhib – qHTS Assay for Inhibitors of 15-hLO (15-human lipoxygenase); Polyunsaturated fatty acid lipoxygenase ALOX15 (Homo sapiens), P16050; purified 15hLO-1, xylenol orange hydroperoxide absorbance; Potency, µM (titrated, usually from 57.1 µM), for the others: at the highest dose activity change, negative = inhibition, hits mostly inhibitors; 74,000 compounds, 1.4% hits; AID 887, 2007; further: nearly all actives have a fitted effect of over 55% in size
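Quantitative HTS in 25 mM Hepes pH 7.5 containing 0.01% Triton X-100: human 15hLO-1 at 40 nM, arachidonic acid at 50 uM, 6 min turnover. Product quantified via ferrous oxidation/xylenol orange, 573:405 nm absorbance ratio.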
ERK AVP block – qHTS Assay for Inhibitors of the ERK Signaling Pathway using a Homogeneous Screening Assay. HEK293-V1b, vasopressin-stimulated pERK AlphaScreen. Potency, µM (series often up to 57.5 µM), for inactives: at the top dose activity, negative = inhibition, usual class: inhibitors. 72,000 compounds, 0.99% hits. AID 995, 2007; further: nearly all actives have a fitted effect of over 55% in size
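Overnight-seeded V1b-HEK293 cells in 1% FBS got compound, then vasopressin (25 nM final, 5 min, 37C), then lysis buffer. AlphaScreen detection of phospho-ERK; activity normalized to basal and full-stimulation controls.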
Bst PK mod – Pyruvate Kinase; purified pyruvate kinase, luminescence ATP production; ribose 5-phosphate activator present at AC10; 51,000 compounds, 1.2% hits; AID 361, 2006; Potency, µM; in the data active means potency below about 11 µM; inconclusive means mostly about 12 µM to 25 µM;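 the screen sought inhibitors and activators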;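 further: scaled between full activation by ribose 5 phosphate and full inhibition by luteolin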
DNA Pol III inh – qHTS Assay for Inhibitors of DNA Polymerase III Holoenzyme System; 71,000 compounds, 0.25% hits; reconstituted DNA polymerase III holoenzyme replication, biochemical; AID 603, 2007; Potency, µM (series often up to 57.1 µM), for the others: at the top dose activity change, negative = inhibition
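Reconstituted *E. coli* holoenzyme (0.35 nM Pol III, 1 nM beta, 154 nM SSB, 2 nM primase) was preincubated with compound for 15 min at RT. Synthesis on 1.4 nM ssM13Gori ran 35 min, then was stopped with PicoGreen/EDTA and read as dsDNA fluorescence.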
Tau filament bind – qHTS Assay for Tau Filament Binding; Microtubule-associated protein tau (Homo sapiens), P10636; recombinant tau filaments, thioflavin S fluorescence, 15 h; filaments grown with octadecylsulfate alongside compound; Potency, µM (highest dose often 57.1 µM), without a hit: top-dose activity change, negative = inhibition; 71,000 compounds, 2% hits;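 further: actives lower thioflavin S fluorescence by blocking filaments or displacing dye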
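Thioflavine S fluorescence (ex 450, em 510 nm) reports filaments formed from 1 uM human tau plus 30 uM ODS over 15 h at 37 C (10 mM HEPES pH 7.4, 100 mM NaCl, 5 mM DTT); compounds displacing dye or blocking filaments lower signal.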
Starred values were filed as active, the others as inactive; i = inactive; ? = inconclusive; . = not tested or not shown; [ ] = remark or other dose. Unless noted, the call rests on the fitted dose curve; in most records, active means well fitted curve in the direction sought with a large enough effect; inconclusive means small, poorly fitted or top-dose-only effect, or another doubt; inactive means no such curve, though single readings can be large; an effect the other way counts as inactive or inconclusive. Unless noted, on the % scale 0 is the no-effect control and ±100 the full control effect; potency means the concentration at half of the fitted maximal effect.

SMILES	FLuc inh	ALOX15 inhib	ERK AVP block	Bst PK mod	DNA Pol III inh	Tau filament bind
CCOc1ccc(NC(=O)Nc2ccc3c(c2)N(C)C(=O)CS3)cc1	-3%	-10%	?	.	-1%	62%
CCOc1ccc2c(ccc(/C=C\c3cc(C)c4cccnc4c3O)[n+]2C)c1	-11%[11.4 µM]	69%[11.4 µM]	-5%[11.5 µM]	.	3.2µM*	0.63µM*
COCCn1c(=O)c(-c2cc(F)cc(F)c2)nc2cnc(OC)nc21	0%[11.4 µM]	0%	-14%	.	-11%	-9%
COc1cc(C2c3c(oc4cc(C)c(C)cc4c3=O)C(=O)N2c2cc(C)ccn2)ccc1O (configuration not stated)	2%	-6%	9%	>57	-8%	5µM*
COC(=O)CSc1nc2c(c(-c3ccco3)c1C#N)CCCC2	1%	10µM*	-11%	>57	0%	16µM*
Clc1ccc2[nH]c3c(NCCN4CCOCC4)ncnc3c2c1	0%[25.5 µM]	.	.	i	.	.
CCOC(=O)N1CCC(NC(=O)Cn2ncc3ccccc32)CC1	0%	6%	0%	>57	-3%	-9%
O=C(Nc1cccnc1)c1cccnc1	0%[25.5 µM]	.	.	>26	.	.
Cc1cc2nn(-c3ccccc3)nc2cc1NC(=O)c1cccs1	16µM*	0%	-5%	2.3*	-2%	71%
Nc1ccc(N)c(Cl)c1	.	?	-11%	.	-7%	32µM*
CCCc1nc2sc3ccccc3c(=O)c2c(=O)n1Cc1ccco1	1%	-19%	-7%	.	-8%	16µM*
Nc1cccc(-c2nc3ccccc3[nH]2)c1	13µM*	14%	-3%	.	-2%	-2%
COc1ccccc1C(=O)Nc1cc(Cl)ccc1O	-1%[25.5 µM]	.	.	>26	.	.
c1ccc(Nc2ccccc2)cc1	.	1%	-7%	.	3%	-5%
COC(=O)C1C(=O)C2=C(CC1C)NC(C)=C(C(=O)OCCOc1ccccc1)C2c1ccc(C)o1 (configuration not stated)	0%	-27%	10%	>57	-9%	7%
CC(=O)Nc1ccc(SCC(=O)c2cc(C)n(Cc3cccs3)c2C)cc1	-3%	-1%	4%	>57	-3%	188%
CN1CCN(CCCNc2nc3ccccc3c3nc(-c4ccccc4)nn23)CC1	-4%	9%	7%	10*	-2%	7%
O=C1[C@H]2[C@H]3[C@H](O)[C@H](O)C/C(=N/OC[C@@H](O)COCc4ccco4)[C@@H]3CC[C@@H]2C(=O)N1Cc1ccc2c(c1)OCO2	2%[11.4 µM]	-5%[11.4 µM]	18%[11.5 µM]	.	.	.
COC(=O)NC(CC(C)=O)c1cccs1 (configuration not stated)	.	-9%[11.4 µM]	12%[11.5 µM]	.	.	.
CCOC(=O)CNC(=O)CSc1ncnc2c1cnn2-c1ccc(Cl)cc1	-2%	1%	-28%	>57	-1%	-1%
NC(=O)c1cc(Br)cc2c3c([nH]c12)CCCC3	-2%	7.9µM*	?	0.69*	-2%	i
O=C1C2C3C=CC(C2C(=O)N1CN1CCOCC1)C1C2C(=O)N(CN4CCOCC4)C(=O)C2C31 (configuration not stated)	2%[11.4 µM]	17%[11.4 µM]	-7%[11.5 µM]	.	-5%[11.4 µM]	-6%[11.4 µM]
CCCCN(CC)CCNS(=O)(=O)c1cccc2cccnc12	-5%	?	.	.	-1%	-30%
CC1CCC/C(=C\Nc2ccc3c(c2)OCO3)C1=O (configuration not stated)	10µM*	-18%	-29%	i	-1%	25µM*
CN1CCN(c2ncc3nc(-c4cc(F)cc(F)c4)c(=O)n(Cc4cccs4)c3n2)CC1	0%[11.4 µM]	2%	6%	.	-13%	3.2µM*
COc1cc2c(cc1OC)-c1cc(Nc3ccc4c(c3)OCCO4)nc(=O)n1CC2	?	-13%	10µM*	.	-13%	?

Bioassay records as filed in PubChem.
